High-throughput results from PubChem BioAssay.
This is a sample that favours compounds with a hit; in the whole collection about 4.1% have one here.
DAX1 inh-1 – inhibits human nuclear receptor DAX1; P51843; HEK293 Gal4-DAX1 luciferase reporter, luminescence; inhibition, % at 6.75 µM; actives 0.99% (n = 340,000); AID 504766;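 active = inhibition above the mean over all tested compounds plus 3 SD, cut at about 4.2% in these data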;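 also: 0% = DAX1-transfected cells with DMSO and 100% = empty-vector control cells with DMSO; inhibition shows as a rise in luminescence from relieved DAX1 repression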
Target sequence (P51843 207-470 limits assumed): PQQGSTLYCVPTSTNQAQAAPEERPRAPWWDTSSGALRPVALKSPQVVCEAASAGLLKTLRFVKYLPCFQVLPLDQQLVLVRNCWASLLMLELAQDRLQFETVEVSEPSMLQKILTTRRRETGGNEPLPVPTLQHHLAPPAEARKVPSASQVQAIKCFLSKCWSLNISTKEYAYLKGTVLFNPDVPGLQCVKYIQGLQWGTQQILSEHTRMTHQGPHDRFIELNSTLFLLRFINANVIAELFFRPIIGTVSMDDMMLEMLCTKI
hgDAF12 agonist – activates the H. glycines DAF-12 receptor ligand-binding domain; HEK293 GAL4-hgDAF12 UAS-luciferase reporter, agonist luminescence; normalized to butyrate control; activation, % at 6.8 µM; actives 1.8% (n = 370,000);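 active = activation above a cutoff set at the mean of all screened compounds plus 3 SD, cut at about 10% in these data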;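 also: 0% = DMSO wells and 100% = sodium butyrate wells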
DAX1 inh-2 – DAX1 (NR0B1) inhibition, primary screen. HEK293T StAR-luciferase reporter, SF-1/DAX-1 repression relief. AID 652010. inhibition, % at 6.8 µM. actives 1.1% (n = 370,000);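 active = inhibition above the mean over all tested compounds plus 3 SD, cut at about 3.6% in these data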;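 also: 0% = DAX-1 cells with DMSO and 100% = cells lacking DAX-1 with DMSO; higher inhibition means more luminescence from relief of DAX-1 repression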
ssDAF-12 act – activates DAF-12 receptor from parasite S. stercoralis; HEK293 ssDAF-12/GRIP1 lit1-tk-luc reporter, luminescence; % of 3 µM dafachronic acid response; activation, % at 6.8 µM; actives 1% (n = 370,000); AID 652126;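 active = activation above the mean over all tested compounds plus 3 SD, cut at about 0.9% in these data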;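 also: 0% = DMSO-only wells and 100% = 3 µM delta7-dafachronic acid wells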
hcDAF12 agonist – activators of H. contortus DAF-12 nuclear receptor; HEK293 hcDAF-12 lit1-tk-luc reporter, luminescence; 0% DMSO, 100% Δ7-dafachronic acid; activation, % at 6.8 µM; actives 1.4% (n = 370,000);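 active = activation above the mean of all tested compounds plus 3 SD, cut at about 5.5% in these data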;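 also: 100% = response to 3 µM Δ7-dafachronic acid high control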
DAX1 inh confirm – confirmation of human DAX1 (NR0B1) inhibitors | HEK293T StAR-promoter luciferase reporter, SF-1/DAX-1 repression | actives 87% (n = 2,400) | shares compounds with DAX1 inh-2 | inhibition, % at 6.8 µM;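 active = inhibition above the average of every tested compound plus 3 SD, cut at about 3.8% in these data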;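 also: 0% = DAX-1 cells with DMSO and 100% = no DAX-1 control cells with DMSO; active compounds raise luminescence by relieving repression of the StAR reporter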
SF1 mutant ctr – nonselective inhibitor or artifact in SF-1 mutant DAX1 counter-screen; shares compounds with DAX1 inh-2; HEK293 StAR-luciferase, SF-1 AF2 mutant, luminescence; inhibition, % at 6.8 µM; actives 78% (n = 2,400); AID 652136;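 active = inhibition above the mean of all tested compounds plus 3 SD, cut at about 3% in these data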;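 also: 0% = DAX-1 transfected cells with DMSO and 100% = cells without DAX-1 with DMSO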
LXRb hcDAF ctr – LXR-beta agonism as hcDAF-12 counter-screen. shares compounds with hcDAF12 agonist. HEK293 Gal4-LXR tk-luc reporter, luminescence, 24 h; normalized: DMSO 0%, positive control 100%. activation, % at 6.8 µM. 3,400 tested, under 10 active;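 active = mean percent activation of the reporter above a cutoff set as the average over tested compounds plus their standard deviation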
Target sequence (P55055 whole entry, looked up, the tested form may be a part): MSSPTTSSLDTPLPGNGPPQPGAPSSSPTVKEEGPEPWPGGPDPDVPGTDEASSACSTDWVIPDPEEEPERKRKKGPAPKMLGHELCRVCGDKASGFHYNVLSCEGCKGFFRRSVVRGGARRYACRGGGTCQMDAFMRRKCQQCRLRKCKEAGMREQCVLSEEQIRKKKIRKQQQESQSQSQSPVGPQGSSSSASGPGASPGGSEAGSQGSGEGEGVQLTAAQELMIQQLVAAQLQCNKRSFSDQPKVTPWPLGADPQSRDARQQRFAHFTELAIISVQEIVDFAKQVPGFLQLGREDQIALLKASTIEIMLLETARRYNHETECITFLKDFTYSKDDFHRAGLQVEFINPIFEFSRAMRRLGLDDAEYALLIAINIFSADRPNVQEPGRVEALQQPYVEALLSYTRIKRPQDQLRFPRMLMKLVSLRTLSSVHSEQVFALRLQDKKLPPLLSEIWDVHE
hcDAF12 ag – hcDAF-12 agonism, confirmation assay; shares compounds with hcDAF12 agonist; HEK293 hcDAF-12 lit1-tk-luc reporter, luminescence; % of Δ7-dafachronic acid response; activation, % at 6.8 µM; actives 61% (n = 3,400);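 active = mean activation across triplicate tests above the threshold derived from the earlier primary screen, cut at about 5.5% in these data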;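 also: 0% = DMSO only wells and 100% = 3 µM Δ7-dafachronic acid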
hgDAF12 ag – confirmation of H. glycines DAF-12 agonists; shares compounds with hgDAF12 agonist; HEK293 GAL4-hgDAF12 luciferase reporter, agonist mode; percent of butyrate response; activation, % at 6.8 µM; actives 80% (n = 3,300); AID 743050;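 active = mean activation over triplicate wells above the hit cutoff derived from the earlier primary screen, cut at about 11% in these data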;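 also: 0% = DMSO low control and 100% = 2 mM sodium butyrate high control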
LXR ag 2 – activates human LXR-beta, counter-screen for DAF-12 agonists; shares compounds with hgDAF12 agonist; HEK293 Gal4-LXR luciferase reporter, 24 h; activation, % at 6.8 µM; 3,300 tested, under 10 active; AID 743051;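 active = mean activation of the triplicate above a set limit carried over from the primary screen, none filed active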
An asterisk follows results filed as active; . = no result shown.

SMILES	DAX1 inh-1	hgDAF12 agonist	DAX1 inh-2	ssDAF-12 act	hcDAF12 agonist	DAX1 inh confirm	SF1 mutant ctr	hgDAF12 ag	LXR ag 2	others
O=C(O)c1ccc(Nc2nc(-c3ccccc3)cs2)cc1	2	15*	5.0*	1	5	13*	7.7*	16*	1
O=C(O)C1=C[C@@H](c2ccc3c(c2)OCO3)C[C@@H](OCc2ccc(CO)cc2)O1	2	0	0	-1	0	.	.	.	.
Cc1ccc(C(C[N+](=O)[O-])c2c(C)[nH]n(-c3ccccc3)c2=O)cc1 (stereo not given)	1	2	0	-1	1	.	.	.	.
CCOC(=O)N1CCN(C(=O)c2cc3c(s2)-c2c(C)cccc2OC3)CC1	1	-2	0	-1	-1	.	.	.	.
CC(C)c1ccc(C(=O)NC2=NCCS2)cc1	0	18*	5.5*	1	5	19*	7.0*	14*	1
CCc1cc(C(=O)Nc2ncccc2O)sc1C	-1	20*	20*	1	6.4*	21*	9.0*	25*	1
O=C(NNC(=S)Nc1ccccc1Cl)c1ccccc1	3	14*	15*	1	3	12*	8.2*	18*	1
C=CCN1C(=O)[C@@H](CC(=O)N2CCOCC2)[C@]2(C(=O)OC)CCCCC=C12	.	3	0	-1	0	.	.	.	.
Cc1nn(-c2ccccc2)c(Cl)c1/C=N/NC(=O)c1[nH]ncc1Br	-2	15*	12*	1	6.0*	13*	7.3*	15*	1
O=C(O)C(=O)/C(=C\c1ccsc1)c1ccc2ccccc2n1	2	16*	3	3.2*	23*	.	.	20*	1	LXRb hcDAF ctr=1;hcDAF12 ag=14*
Cc1ccnc(NC(=O)c2ccc3c(c2)OCO3)c1	-1	18*	4.9*	-1	6.3*	7.0*	3.7*	11*	1
Clc1cccc(-c2nnc(-c3ccccc3)o2)c1	1	16*	2	1.9*	14*	.	.	23*	1	LXRb hcDAF ctr=1;hcDAF12 ag=11*
COc1ccc(C(=O)NNC(=S)Nc2ccccc2)cc1	2	17*	10*	0	4	16*	12*	15*	1
COc1ccc(/C=C/C(=O)O/N=C(\N)c2ccccn2)cc1OC	1	29*	6.2*	0	7.2*	5.4*	3.0*	11*	1	LXRb hcDAF ctr=1;hcDAF12 ag=4
Cc1cc2c(cc1C)NC(=O)C(C)CN2 (stereo not given)	3	20*	5.7*	3.0*	12*	16*	7.9*	14*	1	LXRb hcDAF ctr=2;hcDAF12 ag=11*
COc1cccc(Cn2cc(COC(=O)NCCc3ccccc3)nn2)c1	.	-2	0	-1	-1	.	.	.	.
COc1ccccc1-c1nnc(Nc2nc3c(OC)cccc3s2)o1	-3	-7	-3	-1	-2	.	.	.	.
C=CCn1c(=O)c(C(=O)Nc2ccccc2S(N)(=O)=O)c(O)c2ccccc21	1	15*	5.8*	1.1*	12*	10*	4.0*	11*	0	LXRb hcDAF ctr=1;hcDAF12 ag=5
O=S(=O)(c1ccc(CN2CCOCCOCCN(Cc3ccc(S(=O)(=O)C(F)(F)F)cc3)CCOCC2)cc1)C(F)(F)F	.	-4	.	-2	-4	.	.	.	.
Cc1cc(O)ccc1Nc1nc(-c2cccs2)cs1	0	17*	5.5*	1.0*	5	9.3*	4.7*	21*	1
Cc1ccc(-n2ncc3c(SCC(=O)NNC(=O)C(C)C)ncnc32)cc1	0	0	-1	-1	0	.	.	.	.
N/C(=N\N=C\c1cccc([N+](=O)[O-])c1)c1nonc1N	.	7	1	-1	2	.	.	.	.
COc1cccc(-c2noc(-c3ccc4c(c3)OCO4)n2)c1	4.3*	17*	6.1*	1.8*	5	13*	4.0*	17*	1
O=C(NCCS(=O)(=O)NCCc1ccccc1)c1ccc2c(c1)OCO2	4.3*	15*	10*	1.1*	5.6*	7.9*	3.1*	14*	1
Clc1ccc(-n2c(SCc3cccc4ccccc34)nnc2-c2cccnc2)cc1	.	-2	0	-1	-5	.	.	.	.
SMILES	DAX1 inh-1	hgDAF12 agonist	DAX1 inh-2	ssDAF-12 act	hcDAF12 agonist	DAX1 inh confirm	SF1 mutant ctr	hgDAF12 ag	LXR ag 2	others
COc1ccc(/C=C(\C#N)C(=O)OCC(=O)Nc2ccc(-c3nc4ccc(C)cc4s3)cc2)cc1	0	21*	8.3*	2.7*	8.4*	6.7*	3.2*	21*	1	LXRb hcDAF ctr=2;hcDAF12 ag=10*
COc1ccc(-c2cc(-c3ccccc3)nc(Cl)n2)cc1OC	-3	0	-1	-2	-4	.	.	.	.
COC(=O)[C@]12C[C@H](CC(=O)N3CCCCC3)C(=O)N(Cc3ccccc3)C1=C[C@H](C(C)C)O[C@@H]2C1CC1	.	-2	0	-1	-1	.	.	.	.
CC(C)Cc1nnc(NC(=O)c2ccc3c(c2)OCCO3)s1	0	15*	8.1*	0	5.8*	15*	7.1*	13*	1
CCC[C@H]1[C@@H](N(C)Cc2ccccc2)CC[C@@]23CCCN2C(=O)CCC[C@@H]13	.	-2	.	-2	-1	.	.	.	.
CC(CNC(=O)[C@@H](Cc1ccccc1)NC(=O)[C@H]1O[C@@H](n2ccc(=O)[nH]c2=O)[C@H](O)[C@@H]1O)c1ccccc1 (stereo not given in full)	.	1	0	-1	-1	.	.	.	.
c1ccc(-c2cc(-c3ccccc3)on2)cc1	3	18*	5.7*	1.7*	12*	18*	12*	18*	1	LXRb hcDAF ctr=1;hcDAF12 ag=8.0*
CC(C)[C@H](NC(=O)CC1CCCC1)C(=O)N1CCC[C@H]1C(=O)NCc1ccccc1	.	-1	0	-1	0	.	.	.	.
CCc1ccc(CCNC(=O)OC2CC3CC2[C@H]2CCCCN2C3)cc1 (stereo not given in full)	.	0	2	0	1	.	.	.	.
C=CCOC(=O)N[C@H](c1ccc2ccccc2c1)[C@H](C)/C=C/CC(=O)OC	.	1	0	-2	0	.	.	.	.
